A selection: hits, their analogues and other compounds. The true share with any hit is near 3.4%.
Mito fusion act: mitochondrial division inhibition or fusion activation; S. cerevisiae fusion-defective mutant growth rescue, CellTiterGlo 48 h; Potency, µM (doses to about 46.1 µM), without a hit: at the highest dose growth rescue (activation), hits mostly activators; 0.23% of 320,000 active; further: % of control where 0% means no effect; nearly all actives have a fitted effect of over 45% in size
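Temperature-sensitive fusion-defective S. cerevisiae (e.g. fzo1-1, mgm1-5) were grown with compound in YPEG medium (3% ethanol, 3% glycerol) for 48 hours at 37C. Growth rescue was measured as viability by CellTiterGlo luminescence after 10 minutes at ambient.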
PLK1 PBD inh: inhibitors of human PLK1 polo-box domain binding. P53350. Plk1 PBD binding of FITC phosphopeptide, fluorescence polarization. Potency, µM, without a hit: max response, negative = inhibition, hits mostly inhibitors. 2.8% of 360,000 active; further: series mostly up to about 57 µM; on the % scale 0 is the no-effect control and ±100 the full control effect; nearly all actives have a fitted effect of over 65% in size
Target sequence (P53350 whole entry, looked up, the tested form may be a part): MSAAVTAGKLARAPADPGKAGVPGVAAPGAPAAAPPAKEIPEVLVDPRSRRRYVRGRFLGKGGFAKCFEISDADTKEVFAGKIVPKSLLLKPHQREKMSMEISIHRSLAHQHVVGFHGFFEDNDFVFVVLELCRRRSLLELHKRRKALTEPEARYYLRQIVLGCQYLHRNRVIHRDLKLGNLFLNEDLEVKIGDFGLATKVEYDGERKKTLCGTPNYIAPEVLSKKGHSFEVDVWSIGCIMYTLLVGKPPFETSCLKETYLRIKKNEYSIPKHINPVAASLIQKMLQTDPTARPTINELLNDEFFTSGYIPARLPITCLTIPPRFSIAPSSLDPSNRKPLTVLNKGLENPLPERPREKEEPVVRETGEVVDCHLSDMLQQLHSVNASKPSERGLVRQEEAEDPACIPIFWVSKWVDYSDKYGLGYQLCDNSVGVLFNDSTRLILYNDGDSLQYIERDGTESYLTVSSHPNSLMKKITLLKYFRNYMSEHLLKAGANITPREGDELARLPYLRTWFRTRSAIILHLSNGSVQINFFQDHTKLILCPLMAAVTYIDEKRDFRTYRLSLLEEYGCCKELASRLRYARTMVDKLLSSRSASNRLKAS
PKM2 act: PKM2 (human) enzyme activation. 0.34% of 260,000 active. Potency, µM (doses to about 57.5 µM), for inactives: at the highest dose activation, hits mostly activators. AID 1631. purified PKM2, Kinase-Glo ATP luminescence, activation; response scale: 0% is enzyme alone, no compound; further: on the % scale 0 is the no-effect control and ±100 the full control effect; nearly all actives have a fitted effect of over 55% in size
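Purified hPK-M2 (>95% pure) converted ADP (0.1 mM final) to ATP with 0.5 mM PEP in 50 mM imidazole pH7.2, KCl, MgCl2, Tween 20, BSA; 1 h at room temperature. ATP detected by Kinase-Glo luminescence.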
KAT2A inh: inhibitors of human GCN5L2 histone acetyltransferase; 0.21% of 390,000 active; Potency, µM (titrated, usually from 58.9 µM), for the others: at the highest dose activity change, negative = inhibition, hits mostly inhibitors; Q92830; GCN5L2 HAT assay, ThioGlo1 CoA-SH fluorescence; further: on the % scale 0 is the no-effect control and ±100 the full control effect
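GCN5L2 (20nM final) in 50mM HEPES, 0.1mM EDTA pH 7.5, 0.01% Tween-20 was preincubated 15 min at room temperature with compound, then given ThioGlo1 (50uM), H3(1-25) peptide (75uM) and acetyl-CoA (70uM); CoA-thiol fluorescence (Ex340/Em540) was read at 0 and 20 min.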
GLS inhibitor: blocks human kidney-isoform glutaminase activity; GLS enzymatic activity, qHTS titration; 0.21% of 410,000 active; Potency, µM (titrated, usually from 45.5 µM), for inactives: at the top dose activity change, negative = inhibition, most hits filed as inhibitors; AID 624170; O94925; further: on the % scale 0 is the no-effect control and ±100 the full control effect
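Compounds were pin-transferred onto hKGA, after which L-glutamine (1 mM solution) and a detection mix of glutamate oxidase, HRP and Amplex Red were added. Initial and 30 min RT fluorescence reads were collected.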
VDR inhibitor: blocks the human vitamin D receptor. AID 504847. 0.93% of 400,000 active. VDR-SRC2-3 peptide fluorescence polarization, 2 h. P11473. Potency, µM, for the others: max response, negative = inhibition, most hits filed as inhibitors; further: on the % scale 0 is the no-effect control and ±100 the full control effect
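Signal is fluorescence polarization, reporting how far test compounds block the interaction of VDR with the SRC2-3 coregulator peptide after a 2 h room-temperature incubation.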
* = called active by the depositor; ? = inconclusive; / = no result shown. The call rests on the fitted dose curve; in most records, active means well fitted curve in the direction sought with a large enough effect; inconclusive means small, poorly fitted or top-dose-only effect, or another doubt; inactive means no such curve, though single readings can be large; an effect the other way counts as inactive or inconclusive. Potency means the concentration at half of the fitted maximal effect.

SMILES	Mito fusion act	PLK1 PBD inh	PKM2 act	KAT2A inh	GLS inhibitor	VDR inhibitor
COc1ccc(CNc2nc3ccccc3n2Cc2ccccc2)cc1OC	-7.3%	-8.4%	-1.2%	-3.5%	28.5%	0.7%
FC(F)(F)c1ccccc1-c1cncnc1NCc1cccs1	/	/	/	-1.6%	/	?
CCCCC1(CO)C(=O)N(c2ccccc2)N(c2ccccc2)C1=O	2.9%	-16.5%	?	-6.3%	10.3%	-17.9%
C=C1c2cccc(O)c2C(=O)C2C(=O)[C@]3(O)C(=O)C(C(N)=O)C(=O)[C@@H](N(C)C)[C@@H]3[C@@H](O)[C@H]12 (stereo partly specified)	/	?	/	7.94µM*	8.91µM*	-23.7%
COc1ccc(C2/C=C\CN(C(=O)C3CC3)C(Cc3ccccc3)C(=O)N2Cc2ccc(F)cc2)cc1 (stereo unspecified)	/	/	/	/	/	-17.5%
COc1ccc(S(=O)(=O)Nc2ccc(-c3ccc4nncn4n3)cc2)c(OC)c1	11.7%	18.9µM*	/	-13.8%	3.7%	?
CCN(CC)c1ccc2cc(-c3nc4ccccc4[nH]3)c(=O)oc2c1	1.2%	26.7µM*	2.5%	-1.3%	?	-4.9%
CN(CC(=O)Nc1ccccc1C(F)(F)F)C(=O)c1ccc2c(=O)n3c(nc2c1)CCC3	-0.3%	-18.6%	/	-2.0%	1.1%	16.6%
CC1=NN(c2nc(-c3ccc(C)cc3)cs2)C(=O)C1N=Nc1cccc(O)c1 (stereo unspecified)	-5.8%	4.74µM*	-5.7%	-16.2%	?	79.4µM*
Cc1ccc(-c2nc3c(c(=O)[nH]c(=O)n3Cc3ccccc3)n2Cc2ccccc2)o1	2.8%	-10.9%	17.8µM*	-19.9%	3.2%	-10.5%
COc1ccc(-c2csc(Nc3ccc(S(N)(=O)=O)cc3)n2)cc1OC	-3.3%	8.44µM*	2.6%	-12.9%	11.0%	-11.0%
CCCCCCC(=O)N(O)C1CC(=O)N(c2ccc(C)cc2)C1=O (stereo unspecified)	-1.0%	26.7µM*	28.4%	2.6%	/	31.6µM*
COc1ccc(-c2nc(=S)[nH][nH]2)cc1	4.8%	?	-4.6%	?	-23.7%	79.4µM*
Cc1c(Cl)cccc1Nc1n[nH]c(=S)s1	/	?	/	/	19.2%	-21.9%
C=CCOc1ccc(C2OC34CCCCC3C(C#N)(C#N)C2(C#N)C(=N)O4)cc1 (stereo unspecified)	-1.1%	-27.5%	-3.8%	2.3%	17.7%	-25.3%
Cc1cc(C)nc(NC(=S)NC(=O)c2ccccc2F)n1	/	-4.3%	/	/	0.9%	6.0%
CC1CCCCN1C(=O)CSc1nc(-c2ccccc2)cn1N (stereo unspecified)	-3.7%	23.8µM*	-4.3%	-11.7%	-13.3%	?
CCOC(=O)c1cc(S(=O)(=O)Nc2cc(OC)ccc2OC)[nH]n1	/	/	/	-2.2%	32.8%	12.7%
O=C1C(Cl)=C(N2CCN(c3ccccc3[N+](=O)[O-])CC2)C(=O)c2ccccc21	?	?	16.4%	-2.8%	10.8%	39.8µM*
Cc1ccc(C(=O)NN(C)c2nc3ccccc3nc2C(F)(F)F)cc1	-0.1%	-1.8%	-0.6%	-2.5%	0.6%	15.0%
O=C(O)c1ccc(NCc2cccc(Br)c2)cc1	10µM*	-11.3%	-1.1%	-7.5%	23.4%	-7.6%
O=C(Oc1c(Br)cc(C(=S)N2CCOCC2)cc1Br)c1ccc(Cl)cc1	7.3%	6.7µM*	7.8%	-14.9%	-16.2%	?
CCOC(=O)c1c(NC(=O)Cn2nc(C(F)F)cc2C(F)F)sc(C)c1C	8.0%	-3.4%	0.1%	-7.6%	0.1%	-10.2%
COc1ccc(S(=O)(=O)N(C(=O)c2ccncc2)c2ccc3oc4c(c3c2)CCCC4)cc1	11.2µM*	1.8%	-3.6%	-11.3%	-1.8%	-3.9%
CC(C)CC(=O)/C(=C/c1ccc(N(C)C)cc1)n1cncn1	2.5%	10.8%	/	-3.6%	1.9%	-5.7%
